Nine compounds from PubChem BioAssay (NCI) can be followed below.

Assay [1] in a line: NCI Yeast Anticancer Drug Screen. Data for the rad50 strain (AID 155).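 Note: 0% = growth of vehicle-only cultures of the same strain.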 The conditions noted are these: S. cerevisiae rad50 strain growth inhibition, stronger effect = higher value. The gist of the method: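 Compounds were tested on a yeast strain with an engineered DNA damage repair alteration; the reported value is growth inhibition normalised to vehicle treatment.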
Assay [2] in a line: NCI Yeast Anticancer Drug Screen. Data for the mec2-1 strain (AID 157). Particulars: S. cerevisiae mec2-1 strain, stronger effect = higher value. The gist of the method: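 Test agents were screened against the mec2-1 yeast strain, with defined DNA repair or cell cycle alteration. Growth was scored as inhibition against vehicle-only controls.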
Assay [3] can be described thus: NCI Yeast Anticancer Drug Screen. Data for the sgs1 mgt1 strain (AID 161).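 Note: 0% = growth of cultures given vehicle only.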 The conditions noted are these: S. cerevisiae sgs1 mgt1 strain, stronger effect = higher value. The gist of the method: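 Inhibition of yeast growth, normalised to vehicle-treated controls, is reported for a strain bearing genetic alterations in DNA damage repair.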
The nature of assay [4]: NCI Yeast Anticancer Drug Screen. Data for the cln2 rad14 strain (AID 165).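 Note: 0% = growth equal to vehicle treated cultures.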 Particulars: S. cerevisiae cln2 rad14 strain, stronger effect = higher value. An outline of the steps: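 Growth of compound-exposed yeast (cln2 rad14 genotype) measured and expressed as inhibition relative to vehicle.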
The nature of assay [5]: NCI Yeast Anticancer Drug Screen. Data for the bub3 strain (AID 167). The conditions noted are these: S. cerevisiae bub3 mutant strain, stronger effect = higher value. The gist of the method:
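Growth of a checkpoint-deficient yeast mutant is measured after compound exposure. Values represent inhibition relative to vehicle.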

Assay [6] is described as follows: NCI Yeast Anticancer Drug Screen. Data for the mlh1 rad18 strain (AID 175). Particulars: S. cerevisiae mlh1 rad18 strain growth inhibition, stronger effect = higher value. An outline of the steps:
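In this whole-cell yeast screen, a strain with altered DNA damage repair is challenged with compound, and its growth is measured against matched vehicle-treated controls.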

Where [7] appears, read: at 5.0 µM (retest, dose inferred, filed as 0.5).
Where [8] appears, read: at 50.0 µM (retest, dose inferred, filed as 5.0).

The panel holds about 79,000 compounds, 15% with a hit somewhere; the sample as a whole holds those more often. A number with no mark means an inactive call. The source made the active and inactive calls. Cut-off read from the data, not from the text of the source: active = growth inhibition above about 70%; inactive = the rest.

Regarding `O=C(CC(=O)c1ccc(O)cc1)c1ccccc1`, the growth inhibition is -1% in assay [1] (setting [7]); 50% in assay [1] (setting [8]); 60.8% in assay [1] (at 50.0 µM); -13% in assay [2] (setting [7]); 52% in assay [2] (setting [8]); 1.2% in assay [2] (at 50.0 µM). Also, the growth inhibition is -1% in assay [3] (setting [7]); 66% in assay [3] (setting [8]); 21.2% in assay [3] (at 50.0 µM); -1% in assay [4] (setting [7]); 62% in assay [4] (setting [8]); 4.5% in assay [4] (at 50.0 µM). The growth inhibition in assay [5] (setting [7]) was -6%; in assay [5] (setting [8]), 89% (active); in assay [5] (at 50.0 µM), 48.7%; in assay [6] (setting [7]), 3%; in assay [6] (setting [8]), 86% (active); in assay [6] (at 50.0 µM), 58%.

Take `CC(Nc1cc(Cl)cc(Cl)c1)c1ccncc1` (centres undefined): the growth inhibition in assay [1] (setting [7]) is 1%; in assay [1] (setting [8]), 98% (active); in assay [1] (at 50.0 µM), 37.2%; in assay [2] (setting [7]) it was -26%; in assay [2] (setting [8]), 98% (active); in assay [2] (at 50.0 µM), 56.4%. For the same compound, the growth inhibition in assay [3] (setting [7]) is -31%; in assay [3] (setting [8]) it was 91% (active); in assay [3] (at 50.0 µM), 43%; in assay [4] (setting [7]), 22%; in assay [4] (setting [8]), 98% (active); in assay [4] (at 50.0 µM) it was 22%. Besides, the growth inhibition in assay [5] (setting [7]) was -59%; in assay [5] (setting [8]) it was 99% (active); in assay [5] (at 50.0 µM) it was 43.5%; in assay [6] (setting [7]), -10%; in assay [6] (setting [8]), 98% (active); in assay [6] (at 50.0 µM), 42.5%.

As to `CC(=O)N(c1ccccc1)C(C)C`, the growth inhibition was 6% in assay [1] (setting [7]); 14% in assay [1] (setting [8]); -5.75% in assay [1] (at 50.0 µM); 6% in assay [2] (setting [7]); 0% in assay [2] (setting [8]); -10.2% in assay [2] (at 50.0 µM). The growth inhibition in assay [3] (setting [7]) is 1%; in assay [3] (setting [8]), 1%; in assay [3] (at 50.0 µM), -9.75%; in assay [4] (setting [7]) it was -1%; in assay [4] (setting [8]) it was -5%; in assay [4] (at 50.0 µM), 44.4%. Besides, the growth inhibition in assay [5] (setting [7]) is 10%; in assay [5] (setting [8]), 79% (active); in assay [5] (at 50.0 µM), -1.65%; in assay [6] (setting [7]), 14%; in assay [6] (setting [8]) it was 10%; in assay [6] (at 50.0 µM) it was 9.8%.

Turning to `Cc1ccccc1N=Nc1ccccc1`, the growth inhibition was 21% in assay [1] (setting [7]); 98% (active) in assay [1] (setting [8]); 99.4% (active) in assay [1] (at 50.0 µM); 17% in assay [2] (setting [7]); 99% (active) in assay [2] (setting [8]); 99.4% (active) in assay [2] (at 50.0 µM). Besides, the growth inhibition in assay [3] (setting [7]) is 22%; in assay [3] (setting [8]) it was 99% (active); in assay [3] (at 50.0 µM), 99.5% (active); in assay [4] (setting [7]), 12%; in assay [4] (setting [8]), 98% (active); in assay [4] (at 50.0 µM), 99.3% (active). In addition, the growth inhibition in assay [5] (setting [7]) is 48%; in assay [5] (setting [8]), 98% (active); in assay [5] (at 50.0 µM), 99.3% (active); in assay [6] (setting [7]), 39%; in assay [6] (setting [8]), 98% (active); in assay [6] (at 50.0 µM) it was 99.4% (active).

For `CCCCN(CCCC)CCC(O)c1cc2c(c3ccccc13)CCCC2` (centres undefined), the growth inhibition in assay [1] (setting [7]) is 1%; in assay [1] (setting [8]) it was 99% (active); in assay [1] (at 50.0 µM), 99.4% (active); in assay [2] (setting [7]) it was 5%; in assay [2] (setting [8]) it was 100% (active); in assay [2] (at 50.0 µM) it was 99.2% (active). The growth inhibition in assay [3] (setting [7]) was 10%; in assay [3] (setting [8]) it was 100% (active); in assay [3] (at 50.0 µM), 99.7% (active); in assay [4] (setting [7]) it was 0%; in assay [4] (setting [8]), 98% (active); in assay [4] (at 50.0 µM), 67.1%. In addition, the growth inhibition in assay [5] (setting [7]) was 10%; in assay [5] (setting [8]), 99% (active); in assay [5] (at 50.0 µM), 97.8% (active); in assay [6] (setting [7]), 9%; in assay [6] (setting [8]), 99% (active); in assay [6] (at 50.0 µM) it was 99.5% (active).

For the compound `Cc1[nH]c2ccccc2c1/C=C1/CCCCCCC1=O`, the growth inhibition in assay [1] (setting [7]) was -1%; in assay [1] (setting [8]), 45%; in assay [1] (at 50.0 µM), 93.8% (active); in assay [2] (setting [7]), -20%; in assay [2] (setting [8]), 34%; in assay [2] (at 50.0 µM), 93.6% (active). The growth inhibition is -11% in assay [3] (setting [7]); 66% in assay [3] (setting [8]); 96.5% (active) in assay [3] (at 50.0 µM); 3% in assay [4] (setting [7]); 24% in assay [4] (setting [8]); 91.6% (active) in assay [4] (at 50.0 µM). For the same compound, the growth inhibition in assay [5] (setting [7]) was -2%; in assay [5] (setting [8]) it was 41%; in assay [5] (at 50.0 µM) it was 93.5% (active); in assay [6] (setting [7]), -7%; in assay [6] (setting [8]) it was 72% (active); in assay [6] (at 50.0 µM) it was 97.3% (active).

With `ClC(Cl)(Cl)C1OCOC(C(Cl)(Cl)Cl)O1` (centres undefined), the growth inhibition was 20% in assay [1] (setting [7]); 98% (active) in assay [1] (setting [8]); 99.2% (active) in assay [1] (at 50.0 µM); 17% in assay [2] (setting [7]); 99% (active) in assay [2] (setting [8]); 99.2% (active) in assay [2] (at 50.0 µM). For the same compound, the growth inhibition is 11% in assay [3] (setting [7]); 99% (active) in assay [3] (setting [8]); 99.3% (active) in assay [3] (at 50.0 µM); 24% in assay [4] (setting [7]); 99% (active) in assay [4] (setting [8]); 99.3% (active) in assay [4] (at 50.0 µM). Moreover, the growth inhibition in assay [5] (setting [7]) was 3%; in assay [5] (setting [8]) it was 98% (active); in assay [5] (at 50.0 µM), 99.3% (active); in assay [6] (setting [7]), 33%; in assay [6] (setting [8]), 99% (active); in assay [6] (at 50.0 µM), 99.3% (active).

With `COC1=C(C)C(=O)C2=C(C1=O)C1C3CC4=C(C(=O)C(OC)=C(C)C4=O)C(CNC(=O)C(C)=O)N3C(C#N)C(C2)N1C` (centres undefined), the growth inhibition in assay [1] (setting [7]) is 78% (active); in assay [1] (setting [8]) it was 98% (active); in assay [1] (at 50.0 µM), 90.2% (active); in assay [2] (setting [7]), 53%; in assay [2] (setting [8]), 99% (active); in assay [2] (at 50.0 µM) it was 92% (active). The growth inhibition in assay [3] (setting [7]) is 35%; in assay [3] (setting [8]), 99% (active); in assay [3] (at 50.0 µM), 91.7% (active); in assay [4] (setting [7]) it was 88% (active); in assay [4] (setting [8]), 96% (active); in assay [4] (at 50.0 µM), 89.6% (active). Moreover, the growth inhibition is 22% in assay [5] (setting [7]); 98% (active) in assay [5] (setting [8]); 90.2% (active) in assay [5] (at 50.0 µM); 51% in assay [6] (setting [7]); 99% (active) in assay [6] (setting [8]); 88.3% (active) in assay [6] (at 50.0 µM).

Turning to `O=C(O)c1ccccc1SC(Sc1ccccc1C(=O)O)c1cccc(Cl)c1`, the growth inhibition was 8% in assay [1] (setting [7]); 92% (active) in assay [1] (setting [8]); 88% (active) in assay [1] (at 50.0 µM); 7% in assay [2] (setting [7]); 97% (active) in assay [2] (setting [8]); 80% (active) in assay [2] (at 50.0 µM). Further, the growth inhibition was 22% in assay [3] (setting [7]); 99% (active) in assay [3] (setting [8]); 97% (active) in assay [3] (at 50.0 µM); -1% in assay [4] (setting [7]); 87% (active) in assay [4] (setting [8]); 90% (active) in assay [4] (at 50.0 µM). The growth inhibition in assay [6] (setting [7]) is 15%; in assay [6] (setting [8]), 97% (active); in assay [6] (at 50.0 µM), 98% (active).
